From PubChem BioAssay
LASV entry inh – inhibitors of Lassa virus binding or cell entry; hit rate 1.2% among 300,000; Lassa virus pseudotype entry inhibition, cell reporter; Potency, µM (series often up to 37.9 µM), without a hit: at the highest dose activity change, negative = inhibition, hits mostly inhibitors; calls by dose curve; tested in HEK293 cells; further: potency means the concentration at half of the fitted maximal effect; nearly all actives have a fitted effect of over 50% in size
Pf growth 48h – inhibits P. falciparum growth in the first generation, 48 h | Potency, µM (series often up to 28.7 µM), inactives show top-dose activity change, negative = inhibition, actives largely listed as inhibitors | hit rate 5.9% among 310,000 | P. falciparum luciferase growth in erythrocytes, 48 h; further: potency means the concentration at half of the fitted maximal effect
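Parasite viability was followed by luminescence of a genomically integrated firefly luciferase. Cultures held 0.1% parasitemia at 2% hematocrit (final), incubated under 5% CO2 at 37 C.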
HCMV antiviral – blocks human cytomegalovirus replication | HFF cells, HCMV-luciferase reporter, 72 h; hits give low values | AID 1259415 | hit rate 4.5% among 410,000 | activity change, negative = inhibition, % at 57.5 µM; in the data active means activity change below about -60%; inconclusive means no clear call, values can overlap the other calls; inactive means above about -39%
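Luciferase read-out from HCMV-luciferase-infected HFFs (MOI 1 PFU/cell) 72 h post infection at 37C; compounds added after 16 h cell attachment; activity normalized between buffer-only basal and Salinomycin (10uM) inhibitor controls.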
HCV inhibitor – inhibitors of hepatitis C virus infection | Huh7.5.1 HCVcc-Cre infection, luciferase reporter, 44 h | Potency, µM (titrated, usually from 41.8 µM), inactives show top-dose activity change, negative = inhibition, hits mostly inhibitors | hit rate 3.4% among 340,000 | AID 651820; further: potency means the concentration at half of the fitted maximal effect
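Compounds are dispensed onto cells plated 4 h earlier at 1,000 per well, with HCVcc-Cre virus (about 0.5 moi) added next. Following 44 h of culture, luminescent signal is measured for 15 sec after 15 min with substrate at room temperature.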
MARV entry inh – blocks Marburg virus binding to or entry into cells. AID 540276. hit rate 1.8% among 300,000. Marburg virus pseudotyped entry inhibition, cell reporter. Potency, µM (titrated, usually from 37.8 µM), inactives show at the top dose activity change, negative = inhibition, most hits filed as inhibitors; calls by dose curve; tested in HEK293 cells; further: potency means the concentration at half of the fitted maximal effect
Pf growth 96h – inhibits malaria parasite growth, 96 h; P. falciparum luciferase reporter growth, 96 h; AID 504834; Potency, µM (titrated, usually from 28.7 µM), inactives show at the highest dose activity change, negative = inhibition, most hits filed as inhibitors; hit rate 6.9% among 320,000; further: potency means the concentration at half of the fitted maximal effect
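Parasite growth measured via integrated firefly luciferase reporter in P. falciparum. Infected erythrocytes at 2% hematocrit, 0.05% parasitemia final were treated 96 hours at 37 C under 5% CO2, and luminescence was read.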
The depositor's hits bear a star; i = inactive; ? = inconclusive; · = no result given; [ ] = remark or other dose. In the library only some 14% were active in any assay of this set; here they are far more common. Unless noted, the call rests on the fitted dose curve; in most records, active means well fitted inhibition curve with a large enough effect; inconclusive means small, poorly fitted or top-dose-only effect, or another doubt; inactive means no such curve, though single readings can be large or run the other way. On the % scale 0 is the no-effect control and ±100 the full control effect.

SMILES	LASV entry inh	Pf growth 48h	HCMV antiviral	HCV inhibitor	MARV entry inh	Pf growth 96h
Cc1ccc2oc(=O)c3cc(C(=O)N4CCN(c5ccccc5F)CC4)sc3c2c1	-6%[46.1 µM]	·	-1	·	-5%[46.1 µM]	·
CCCc1cc(=O)n2[nH]cc(-c3ccc(Cl)cc3)c2n1	?	?	-96*	?	?	?
Cc1ccc(C)c(NC(=O)CN(C)C(=O)c2ccc(COc3ccccc3)cc2)c1	·	·	-17	·	·	·
CCCCN1C(=O)C(CC(=O)NCCc2ccccn2)CC(C(=O)N2CCOCC2)=C1C (stereo not drawn)	·	·	-6	·	·	·
O=C(CCNS(=O)(=O)c1ccccc1F)NC1CCCCCC1	·	-10%	20	1%	·	18%
Cc1ccc2c(c1)c(=O)c1ccccc1n2CCCC(=O)Nc1ccc(Cl)cc1C	-5%[46.1 µM]	·	22	·	·	·
CCn1ncc2c(=O)c(C(=O)c3ccccc3)c[nH]c21	·	·	3	·	·	·
CCOC(=O)c1cnc2c(C(F)(F)F)cccc2c1N1CCN(C)CC1	19%[46.1 µM]	-25%	54	-12%	?	-10%
Cc1ccccc1-c1ccnc2c(-c3ccc(F)cc3)c(C)nn12	-10%[46.1 µM]	·	-34	·	-3%[46.1 µM]	·
Cc1ccc(-c2cc(-c3ccc(F)cc3)n[nH]2)c(O)c1	-16%	0%	106	13µM*	?	?
CCCSc1nnc(CSc2ncccn2)n1C	?	9%	44	7%	1%	4%
COc1ccc(-c2csc(Nc3cccnc3)n2)cc1	-17%	0%	14	10µM*	-30%	-5%
Cc1cccc(-c2cc(C(=O)N/N=C/c3cccnc3)c3ccccc3n2)c1	-9%[46.1 µM]	·	9	-14%	?	·
COC1C(OC(=O)c2ccc(C)[nH]2)C(O)C(Oc2ccc3c(O)c(NC(=O)c4ccc(O)c(CC=C(C)C)c4)c(=O)oc3c2Cl)OC1(C)C (stereo not drawn)	·	5.9µM*	-19	1.6µM*	·	?
Cc1ccc2nc(-c3ccc(N)cc3)sc2c1	?	0%	-33	?	3.5µM*	i
O=C(O)CSCc1cnn(-c2ccccc2)c1-n1cccc1	18%[14.3 µM]	10µM*	13	·	5%	410%
COc1ccc(-n2c(COc3ccccc3)nnc2SCc2ccc(C#N)cc2)cc1	-13%	12µM*	-16	-20%	?	?
COc1cc(C2c3c([nH]c(=O)[nH]c3=O)Nc3ccc4ccccc4c32)ccc1O (stereo not drawn)	-1%	-13%	57	10µM*	?	13%
CCOC(=O)C1=CC[C@@H](c2ccccc2)N(S(=O)(=O)c2ccc(C)cc2)[C@@H]1C#N	·	·	-8	·	·	·
CNc1oc(Cc2cccc3ccccc23)nc1C#N	-1%	-21%	-23	-3%	-12%	?
CC(C)Sc1nc2sc3c(c2c2nnc(SCC(=O)NCc4ccco4)n12)CCCC3	?	6.6µM*	-20	11%	?	?
CC(=O)c1c(C)[nH]c(C(=O)Nc2cccc(C#N)c2)c1C	25%	?	49	-19%	-2%[46.1 µM]	?
CCOc1ccc2[nH]c(=O)c(CN(Cc3nnnn3Cc3ccco3)C3CCCCC3)cc2c1	?	12µM*	-3	?	10µM*	22%
Cc1ccc(Nc2nc(-c3cccnc3)cs2)cc1C	·	-33%	121	?	·	?
COc1cc(OC)c(NC(=O)Cn2c(SCc3ccccc3F)nc3cccnc32)cc1Cl	12%[46.1 µM]	·	-14	·	·	·
SMILES	LASV entry inh	Pf growth 48h	HCMV antiviral	HCV inhibitor	MARV entry inh	Pf growth 96h
Cc1ccc(NC(=O)CSc2nnc(COc3ccc(Cl)cc3)o2)c(C)c1	-1%[46.1 µM]	·	-3	·	10%[46.1 µM]	·
COc1ccc(C)cc1NC(=O)Cn1cc(S(=O)(=O)N2CCC(C)CC2)c2ccccc2c1=O	-22%[46.1 µM]	·	14	·	?	·
CCN(C(=O)CN1C(=O)NC(c2ccccc2)(c2ccccc2)C1=O)c1ccccc1	?	13µM*	-2	6%	?	?
CCOC(=O)C1=C(C)NC(C)=C(C(=O)OCC)C1c1cccs1	0%	9.3µM*	-30	1%	-7%	9.3µM*
COc1cc2c(cc1OC)CN(CC(=O)Nc1ccc(Cl)c(S(=O)(=O)N(C)C)c1)CC2	·	13µM*	·	·	·	?
O=C(COC(=O)Cc1ccc(Br)cc1)NCC1CCCCC1	25%[46.1 µM]	16%	?	18%	5%[46.1 µM]	34%
CCSc1nc2c(c(=O)[nH]c(=O)n2C)n1Cc1ccc(Cl)cc1	3%	?	-21	-9%	?	48%
O=C(Nc1cccc(S(=O)(=O)Nc2ccc(Cl)cc2)c1)c1cc2c(s1)CCCC2	?	31%	-75*	11µM*	?	?
Cc1cccc(Oc2nc3ccccn3c(=O)c2/C=C(\C#N)C(=O)NC2CCS(=O)(=O)C2)c1 (stereo not drawn)	0%	-10%	20	-2%	-13%	-15%
O=C(Cn1c(=O)n(-c2ccc(Cl)cc2)c(=O)c2c3c(sc21)CCC3)c1ccc(F)cc1	-2%[46.1 µM]	·	-30	·	?	·
COc1ccc(OC)c(-c2cc(C(=O)Nc3c(C)nn(Cc4ccccc4)c3C)no2)c1	?	13µM*	-28	?	?	?
C=CCN(CC=C)C(=O)c1ccc2nc(Cc3ccc(OC)c(OC)c3)oc2c1	?	?	-62*	11µM*	?	?
Cc1ccccc1C(=O)Oc1ccccc1C(=O)N1CCOCC1	3%	-13%	12	12%	7%	8.3µM*
COc1cccc(/C=N/Nc2nc(Nc3ccc([N+](=O)[O-])cc3)nc(N3CCCC3)n2)c1O	?	?	?	?	2µM*	40%
COc1ccc(-c2oc3ncn(CCN4CCOCC4)c(=N)c3c2-c2ccc(OC)cc2)cc1	?	7.4µM*	?	13µM*	16µM*	22%
O=C(NCc1ccccc1F)Nc1nnc([C@H]2C[C@H](O)[C@@H](CO)O2)s1	·	·	-93*	·	·	·
C/C(CC(=O)Nc1ccc(Cl)c(C(F)(F)F)c1)=N\NC(N)=S	?	45%	-27	6.3µM*	?	35%
Oc1ccccc1/C=N/n1c2ccccc2c2ccccc21	-17%	?	30	?	12%	2.6µM*
CCOC(=O)c1cc(-c2ccccc2)sc1NC(=O)C(C)OC(=O)c1cccc(S(=O)(=O)N(C)C)c1 (stereo not drawn)	0%	?	-28	?	-3%	?
CCOc1ccc(Nc2c(S(=O)(=O)c3ccc(Cl)cc3)cnc3ccc(OC)cc23)cc1	·	·	?	·	-1%[46.1 µM]	·
